# Screens: PubChem BioAssay, several laboratories
# EWS-Fli inh = EWS/Fli-driven NR0B1 reporter inhibitors, primary screen, A673 cells, NR0B1 luciferase, luminescence, MLPCN library | viability-normalised | inhibition, % at 12.6 µM | 350,000 tested, 0.67% active | AID 651661, 2012;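 active means mean inhibition of at least 50% after viability correction, with every replicate also passing that limit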;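 further: firefly luciferase signal divided by Alamar Blue viability fluorescence both relative to DMSO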
# F508del corr = F508del CFTR correction, initial screen, CFBE line, single point; CFBE cells, YFP halide quenching; stimulated with forskolin plus potentiator P3; % fluorescence drop versus neutral controls; activity (quench increase), % at 7.58 µM; 350,000 tested, 0.36% active; AID 720511, 2013;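 active means mean added fluorescence quench of at least 8% versus neutral control, with both replicates also reaching 8%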;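 further: cells transiently co-express mutant CFTR-F508del with the halide-sensitive YFP; corrector assay measuring rescue of mutant channel to the surface after 24 h compound exposure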
# Env fusion inh = inhibitors of HIV-1 Env-driven cell-cell fusion, primary screen, HeLa-JRFL effector, CEM21 target cells, luciferase | inhibition, % at 12.3 µM | 360,000 tested, 1.1% active | AID 651610, 2012;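 active means mean replicate inhibition score of at least 50 and every replicate individually at or above 50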;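 further: 0% = plate neutral controls and 100% = maraviroc near 300 nM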
# FXN GAA850 act = FXN promoter activators, primary screen, cell-based, luciferase luminescence, HEK293 lucGAA850 | HEK293 lucGAA850 FXN promoter luciferase reporter, 24 h; percent of 10 µM SAHA response | 360,000 tested, 0.56% active | activation, % at 6 µM;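 active means activation above the average of all compounds screened plus 3 SD, cutoff fixed separately per campaign, cut at about 7.5% in these data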;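 further: 0% = DMSO wells and 100% = 10 µM SAHA wells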
# PAX8 inh HTS = inhibitors of PAX8-driven TPO luciferase reporter, primary screen, RMG-I cells, single concentration. SteadyGlo, 24 h. inhibition, % at 12.6 µM. 360,000 tested, 1.2% active;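 active means mean replicate inhibition at least 60% with every replicate also reaching 60%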;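 further: luciferase light reporting Pax8 driven TPO promoter activity; plate controls were median of neutral control wells for no effect and mitoxantrone controls for full effect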
# GAA30 counter = GAA30 FXN promoter activators, confirmation, counter-screen for GAA850 frataxin promoter activator project, cell-based, luminescence, HEK293, lucGAA30, triplicate; 1,900 tested, 66% active; HEK293 lucGAA30 FXN promoter luciferase, 24 h; DMSO = 0%, 5 µM ipriflavone = 100%; shares compounds with FXN GAA850 act; activation, % at 6 µM;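 active means mean activation above the mean of solvent-only control wells plus 3 SD, cut at about 22% in these data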;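 further: counterscreen of GAA850 promoter hits where activity marks nonselective or luminescence artifacts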
# FXN GAA850 conf = FXN GAA850 promoter activators in reporter cells, confirmation, cell-based, luminescence, HEK293 lucGAA850, triplicate. shares compounds with FXN GAA850 act. HEK293 lucGAA850 FXN promoter luciferase reporter, 24 h; 100% = activation by SAHA. activation, % at 6 µM. 1,900 tested, 86% active. AID 588351, 2011;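 active means mean activation above a set limit taken from the primary screen, cut at about 8% in these data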;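 further: 0% = DMSO wells and 100% = 10 µM SAHA wells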
# Numbers without * were called inactive; ? = inconclusive; / = no result shown; [ ] = remark or other dose. Rows were chosen to be rich in hits. Some 2.5% of all compounds tested hit in one or more screens of this group.
SMILES,EWS-Fli inh,F508del corr,Env fusion inh,FXN GAA850 act,PAX8 inh HTS,GAA30 counter,FXN GAA850 conf
Cc1ccc(S(=O)(=O)Nc2ccc3c(c2)CC(=O)N([C@H](C)CO)C[C@H](C)[C@H](CN(C)Cc2ccc(Cl)c(Cl)c2)O3)cc1,-13.0,4.4,10.9[16.7 µM],/,6.9,/,/
COC(=O)c1ccc(NN=Nc2ccc(C)cc2)cc1,/,/,/,7.8*,/,84.2*,31.2*
Cc1cc(Br)c2c(c1)/C(=C/C(=O)c1cccs1)C(=O)N2,43.1,/,1.4,9.7*,0.5,17.0,22.3*
Fc1cccc(/C=N/Nc2cc(N3CCOCC3)ncn2)c1,-96.6,-2.5,15.5,9.3*,-130.9,127.4*,98.6*
COc1ccc(S(=O)(=O)Nc2ccc3c(c2)CC(=O)N([C@H](C)CO)C[C@H](C)[C@H](CN(C)Cc2ccc(-c4ccccc4)cc2)O3)cc1,8.6,3.6,11.8[16.7 µM],/,17.2,/,/
CCCOC(=O)c1c(N)sc(C(=O)OCC)c1C,/,/,/,14.3*,/,64.1*,24.8*
CCNc1ccc(N=Nc2c(C)n(C)n(-c3ccccc3)c2=O)cc1,-62.7,3.3,19.8,8.4*,-14.0,29.3*,13.4*
COc1cc(O)c2c(=O)c(-c3ccc(O[C@@H]4O[C@H](CO)[C@@H](O)[C@H](O)[C@H]4O)cc3)coc2c1,1.2,-1.2,-115.2,9.0*,-131.9,107.9*,30.8*
C[C@@H]1CN([C@H](C)CO)C(=O)c2cccc(NS(=O)(=O)c3cn(C)cn3)c2O[C@H]1CN(C)S(=O)(=O)c1cccs1,-6.5,0.7,4.5[16.7 µM],/,-4.2,/,/
CCOC(=O)c1ccc(NC(=O)c2nc(S(=O)(=O)Cc3ccccc3)ncc2Cl)cc1,/,-2.5,?,15.7*,22.1,-39.8,-26.6
CCOC(=O)c1ccc(N2Cc3ccccc3C2=NC(=O)c2cccs2)cc1,/,/,/,9.3*,-38.4,52.5*,22.6*
Cn1ccnc1C(O)c1ccc(OCc2ccccc2)cc1 (centres undefined),/,/,/,7.7*,/,57.8*,18.0*
C[C@H](CO)N1C[C@H](C)[C@H](CN(C)C(=O)Nc2ccccc2)Oc2ncc(C#CC3CC3)cc2C1=O,-11.3,-0.2,-7.8[16.7 µM],/,/,/,/
Cc1c(CCOC(=O)C23CC4CC(CC(C)(C4)C2)C3)sc[n+]1CC(=O)c1ccccc1,8.2,-1.4,82.2*,8.3*,26.7,30.9*,19.9*
COc1ccc2c(=O)c3c(=O)n(Cc4ccco4)c(-c4ccc(C)cc4)nc3oc2c1,/,/,-111.4,-4.1,/,/,/
C[C@H](CO)N1C[C@H](C)[C@@H](CN(C)C(=O)NC2CCCC2)Oc2cc(C#Cc3ccc(F)cc3)ccc2S1(=O)=O,12.3,0.0,12.8[16.7 µM],/,/,/,/
CCOC(=O)c1sc(-c2ccc(Br)cc2)cc1N,-117.4,-0.8,/,15.9*,/,116.6*,42.8*
NC(=O)c1ccsc1NC(=O)CSc1ccccc1F,-110.9,-2.1,/,8.2*,/,89.4*,27.0*
Cc1noc(C)c1S(=O)(=O)N(C)C[C@@H]1OCCCC[C@@H](C)Oc2ccc(NC(=O)Nc3ccc(F)cc3)cc2C(=O)N([C@@H](C)CO)C[C@@H]1C,-2.6,1.5,/,/,-18.0,/,/
C[C@H](CO)N1C[C@H](C)[C@H](CN(C)S(=O)(=O)c2ccccc2)Oc2ccc(N(C)C)cc2CC1=O,/,1.3,-7.1[16.7 µM],/,-8.9,/,/
COc1cc(NC(=O)c2cccc([N+](=O)[O-])c2)ccc1NC(=O)c1ccco1,1.3,1.9,-115.7,-1.7,8.7,/,/
C[C@@H]1CN([C@H](C)CO)S(=O)(=O)c2ccc(-c3cccnc3)cc2O[C@H]1CN(C)CC1CCOCC1,0.8,1.9,-12.8[16.7 µM],/,7.1,/,/
CC(=O)Oc1ccc(C(=O)Cc2ccccn2)c(O)c1,/,/,/,11*,/,23*,12*
Cc1c(O)ccc(/C(Cc2ccc3ccccc3n2)=N\O)c1O,/,/,-93.9,1.0,3.1,/,/
O=C(C1CCOCC1)N1C[C@@H]2[C@H](c3ccccc31)[C@@H](CO)N2C(=O)Nc1ccccc1F,0.4,2.0,/,/,5.5,/,/
SMILES,EWS-Fli inh,F508del corr,Env fusion inh,FXN GAA850 act,PAX8 inh HTS,GAA30 counter,FXN GAA850 conf
COc1ccc(-c2ccc(=O)n(Cc3c(F)cccc3Cl)n2)cc1,-6.4,1.3,-10.7,8.0*,-3.8,43.4*,21.8*
Oc1ccc(/C=N/Nc2nccnc2Cl)cc1,/,/,-152.4,6.5,-136.0,/,/
O=S1(=O)N=C(Nc2ccc(N3CCOCC3)c(Cl)c2)c2ccccc21,-101.9,-1.3,-16.4,8.4*,-139.9,103.2*,33.7*
Cc1ccc(Nc2cc(C)nc(NCc3ccccc3)n2)cc1,-7.4,-25.1,151.4*,12.8*,19.0,18.6,15.1*
CCOc1c(Cl)cc(C(=O)NCCN2CCCCC2)cc1Cl,/,/,8.8,12.6*,/,8.8,5.6
Cc1ccccc1-c1nnc(-c2cccs2)o1,-89.6,-2.2,-46.9,8.0*,-40.9,105.7*,30.1*
COc1ccc(/C=C/C(=O)OCC(=O)N2CC(=O)Nc3ccccc32)cc1,/,/,-6.8,-3.3,0.6,/,/
Cc1ccc(OCCCCNC(C)c2ccccc2)c(C)c1 (centres undefined),20.5,-3.2,96.3*,7.7*,10.1,24.2*,8.8*
COCC#Cc1ccc2c(c1)O[C@@H](CN(C)C(=O)C1CC1)[C@H](C)CN([C@H](C)CO)S2(=O)=O,-12.7,-2.5,26.5[16.7 µM],/,/,/,/
Cc1nnc(NC(=O)c2ccc(S(=O)(=O)N3CC(C)OC(C)C3)cc2)o1 (centres undefined),/,0.3,-4.9,-2.1,-12.2,/,/
O=C(CCl)Nc1ccc(N2CCCCCC2)cc1,10.6,-0.1,-0.1,7.7*,-3.2,10.1,29.4*
O=C(N/N=C/C(Br)=C/c1ccccc1)NC1CCCCC1,-43.3,0.2,-32.5,9.8*,0.7,51.4*,21.8*
CC(=O)N(C(C)=O)c1ncnc2c1c(-c1ccc(Cl)cc1)nn2C(C)(C)C,10.5,3.3,18.6,2.9,45.2,/,/
CO[C@@H]1CN(C)C(=O)c2cc(NC(C)=O)ccc2OC[C@@H](C)NC[C@@H]1C,-0.4,-3.8,2.4[16.7 µM],/,-15.1,/,/
Cc1onc(-c2ccccc2Cl)c1-c1nc(-c2ccccn2)no1,/,/,-50.3,-1.6,/,/,/
c1ccc(-c2cc3nccc(-c4ccccn4)n3n2)cc1,-103.8,-2.4,-50.1,8.0*,-170.3,106.0*,28.7*
CC=Cc1ccc2n(c1=O)C[C@@H]1[C@@H](CO)[C@H](C(=O)NC3CCC3)[C@H]2N1Cc1ccncc1 (mixture of isomers),-0.8,0.5,/,/,/,/,/
CC=Cc1ccc2n(c1=O)C[C@H]1[C@H](CO)[C@@H](C(=O)N(C)C)N(C(=O)CC3CC3)[C@@H]21 (mixture of isomers),1.2,-5.7,/,/,-9.1,/,/
C[C@@H]1CN([C@H](C)CO)C(=O)c2cc(N(C)C)ccc2O[C@@H](C)CCCCO[C@H]1CN(C)S(=O)(=O)c1ccc(Cl)cc1,-30.0,4.4,3.9[16.7 µM],/,55.5,/,/
